Pf Dd2 growth: P. falciparum Dd2 growth inhibition; activity change, % at 10 µM; 94,000 tested, 2.3% active; SYBR Green, 72 h; stronger effect = lower value; in the data active means activity change below about -80%; inconclusive means no clear call, values can overlap the other calls
T cruzi growth-1: inhibitors of T. cruzi proliferation | 77,000 tested, 5.9% active | inhibition, % at 8.34 µM | T. cruzi beta-gal in NIH3T3, GalScreen luminescence, 90 h;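 active means mean inhibition above about 93%, with at least 55% of replicates each passing it, limit read from the data, passing the limit was not always enough; inconclusive means only one of those two conditions holds; inactive means neither condition holds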
C diff HTS: inhibitors of Clostridium difficile growth; Clostridium difficile clinical isolate growth, OD600, 24 h; stronger effect = lower value; growth activity, negative = inhibition, % at 16 µg/mL (by protocol); 86,000 tested, 0.25% active;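 active means mean growth activity at or below -80% and every replicate also at or below -80%; inconclusive means mean at or below -80% but some replicate above -80%; inactive means mean growth activity above -80%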;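 further: 0% = DMSO wells and -100% = levofloxacin 16 µg/mL wells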
T cruzi growth-2: Trypanosoma cruzi proliferation inhibition | T. cruzi beta-gal in NIH3T3, GalScreen luminescence, 90 h | inhibition, % at 8.35 µM | shares compounds with T cruzi growth-1 | AID 651739 | 5,600 tested, 72% active;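 active means mean replicate inhibition above about 95% and at least 55% of replicates individually reaching it, limit read from the data; inconclusive means only one of the two criteria is met; inactive means neither criterion is met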
T cruzi growth-3: inhibitors of T. cruzi proliferation; inhibition, % at 2.09 µM; 5,600 tested, 21% active; shares compounds with T cruzi growth-1; T. cruzi beta-gal in NIH3T3, GalScreen luminescence, 90 h;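 active means mean inhibition above about 95%, with at least 55% of replicates also reaching it, limit read from the data; inconclusive means meets just one of the two conditions; inactive means meets neither condition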;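 further: plate controls were neutral control median for no effect and positive control median for full effect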
3T3 cytotox: cytotoxicity in mouse NIH/3T3 fibroblasts; shares compounds with T cruzi growth-1; NIH/3T3 viability, CellTiter-Glo ATP luminescence, 90 h; cytotoxicity (signal decrease), % at 8.35 µM; 5,600 tested, 14% active;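 active means mean signal decrease across replicates above about 35% based on untreated-well scatter, with enough replicates individually passing, limit read from the data; inconclusive means no rule stated though some were filed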;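 further: 0% = median of neutral control wells and 100% = median of positive control wells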
3T3 cytotox 2: kills mouse NIH/3T3 fibroblasts. NIH/3T3 viability, CellTiter-Glo ATP luminescence, 90 h. 5,600 tested, 56% active. shares compounds with T cruzi growth-1. inhibition, % at 24.9 µM;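 active means mean loss of cell viability signal at or above a set limit, and enough replicates individually reaching it; inconclusive means meets only the mean limit or only the replicate share; inactive means meets neither condition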;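 further: 0% = median of neutral control wells and 100% = median of positive control wells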
Active calls of the source: *; ? = inconclusive; . = no result shown. Shown are actives, neighbours in structure and some others; about 6.7% of the full set was active somewhere.

SMILES	Pf Dd2 growth	T cruzi growth-1	C diff HTS	T cruzi growth-2	T cruzi growth-3	3T3 cytotox	3T3 cytotox 2
CC(C)NC(=O)Nc1ccc2c(c1)C(=O)N([C@@H](C)CO)C[C@@H](C)[C@@H](CN(C)S(=O)(=O)c1ccccc1)OCCCC[C@@H](C)O2	-31	100	-9	.	.	.	.
C[C@H](CO)N1C[C@H](C)[C@H](CN(C)Cc2ccc(-c3ccccc3)cc2)Oc2ccc(NS(=O)(=O)c3ccc(F)cc3)cc2C1=O	0	75	19	.	.	.	.
CC(C)C#Cc1ccc2c(c1)O[C@H](CN(C)C(=O)Cc1ccccn1)[C@H](C)CN([C@H](C)CO)S2(=O)=O	-22	33	13	.	.	.	.
C[C@H]1CN([C@@H](C)CO)S(=O)(=O)c2ccc(C#Cc3cccc(F)c3)cc2O[C@H]1CN(C)S(=O)(=O)c1cn(C)cn1	-69	96*	2	97*	47	25	29*
C[C@@H]1CCCCO[C@@H](CN(C)CC2CCCCC2)[C@H](C)CN([C@@H](C)CO)C(=O)c2cc(NC(=O)Nc3ccccc3)ccc2O1	-71	105*	12	101*	58	31	104*
O=C(C[C@@H]1C[C@H]2c3cc(NS(=O)(=O)c4ccc(F)cc4)ccc3O[C@H]2[C@H](CO)O1)NCc1ccc(Oc2ccccc2)cc1	-47	47	.	.	.	.	.
Cc1ccc(S(=O)(=O)Nc2ccc3c(c2)C(=O)N([C@@H](C)CO)C[C@H](C)[C@@H](CN(C)S(=O)(=O)c2ccc(C)cc2)OCCCC[C@@H](C)O3)cc1	-44	102*	.	105*	73	7	5
Cc1ccccc1-c1ccc([C@H]2[C@@H](CO)N3CCCCN(C(=O)Nc4ccc(F)cc4)C[C@H]23)cc1	-35	101*	26	98*	?	94*	103*
CN(C)Cc1cn(CC[C@H]2CC[C@H](NS(=O)(=O)c3ccc(-c4ccccc4)cc3)[C@@H](CO)O2)nn1	-2	-194	.	.	.	.	.
C[C@H]1CN([C@@H](C)CO)C(=O)c2cc(NC(=O)Nc3cccc4ccccc34)ccc2O[C@@H]1CN(C)Cc1ccc(Cl)c(Cl)c1	-24	101	-2	.	.	.	.
COc1ccccc1NC(=O)N1CCCCN2[C@H](C1)[C@H](c1ccc(-c3cccc(C)c3)cc1)[C@@H]2CO	-6	92	29	.	.	.	.
C[C@@H]1CN([C@@H](C)CO)C(=O)CCCn2cc(nn2)CO[C@@H]1CN(C)Cc1ccc(O)cc1	10	17	.	.	.	.	.
Cc1ccccc1-c1ccc([C@@H]2[C@@H](CO)N3CCCCN(C(=O)Nc4ccc(F)cc4)C[C@H]23)cc1	-29	83	75	.	.	.	.
O=C(NC[C@@H]1N[C@@H](CO)[C@H]1c1ccc(-c2ccccc2F)cc1)c1ccccc1	-12	109*	27	107*	34	5	104*
C[C@@H]1CCCCO[C@@H](CN(C)Cc2ccncc2)[C@H](C)CN([C@@H](C)CO)C(=O)c2cc(NC(=O)Nc3cccc4ccccc34)ccc2O1	24	106	9	.	.	.	.
O=C(C1CCOCC1)N1[C@H](CO)[C@H](c2ccccc2)C12CN(Cc1cncnc1)C2	20	.	11	.	.	.	.
Cc1ccccc1S(=O)(=O)N1[C@H](C#N)[C@H](c2ccc(-c3ccc(F)cc3)cc2)[C@@H]1CO	-24	92	21	.	.	.	.
COc1ccc(S(=O)(=O)Nc2ccc3c(c2)C(=O)N([C@H](C)CO)C[C@H](C)[C@H](CN(C)C(=O)Nc2ccc(C(F)(F)F)cc2)OCCCC[C@@H](C)O3)cc1	-41	108*	22	104*	58	21	?
C[C@H]1CN([C@@H](C)CO)C(=O)c2cc(C3=CCCC3)cnc2O[C@H]1CN(C)Cc1cccc(F)c1	9	92	0	.	.	.	.
COc1ccc2c3c(n(C)c2c1)[C@H](CO)N(C(=O)Nc1ccc(F)cc1)CC31CCN(Cc2cccc(F)c2)CC1	-76	.	21	.	.	.	.
COc1ccc(CN2C[C@@H](C)[C@H](OC)CN(C)C(=O)c3ccc(NC(=O)c4nc5ccccc5s4)cc3OC[C@@H]2C)cc1	-70	102*	5	115*	79	-3	-38
C[C@@H]1CN([C@H](C)CO)S(=O)(=O)c2ccc(C#Cc3ccccc3)cc2O[C@@H]1CN(C)C(=O)Cc1ccccn1	-71	?	1	109*	73	24	58*
O=C(C[C@@H]1C[C@H]2c3cc(NS(=O)(=O)c4ccccc4)ccc3O[C@H]2[C@@H](CO)O1)N1CCCCC1	-5	101*	-4	70	-9	-2	16
CCCN1[C@@H]2c3ccc(-c4cccnc4)c(=O)n3C[C@H]1[C@H](CO)[C@H]2C(=O)NCCc1cn(C)cn1	.	62	-1	.	.	.	.
CNC[C@@H]1Oc2ccc(NC(=O)Nc3ccc(C(F)(F)F)cc3)cc2CC(=O)N([C@H](C)CO)C[C@H]1C	-5	23	1	.	.	.	.
SMILES	Pf Dd2 growth	T cruzi growth-1	C diff HTS	T cruzi growth-2	T cruzi growth-3	3T3 cytotox	3T3 cytotox 2
C[C@@H]1CCCCO[C@H](CN(C)C(=O)Nc2ccc(C(F)(F)F)cc2)[C@H](C)CN([C@H](C)CO)C(=O)c2cc(NS(=O)(=O)c3cccs3)ccc2O1	-84*	98*	12	103*	112*	15	-1
COCC(=O)Nc1ccc2c(c1)C(=O)N(C)C[C@H](OC)[C@H](C)CN(CC1CCCCC1)[C@@H](C)CO2	-9	-9	-4	.	.	.	.
COc1ccc2c3c([nH]c2c1)[C@H](CO)N(C)CC31CCN(C(=O)NC(C)C)CC1	-10	.	.	.	.	.	.
C[C@H](CO)N1C[C@H](C)[C@H](CN(C)S(C)(=O)=O)Oc2ncc(C#CC3CCCCC3)cc2C1=O	0	86	-6	.	.	.	.
C[C@H]1CCCCO[C@@H](CN(C)C(=O)Nc2ccc(F)cc2)[C@@H](C)CN([C@@H](C)CO)C(=O)c2cc(NC(=O)c3ccccc3)ccc2O1	-65	?	-6	?	26	-4	-2
C[C@@H]1CCCCO[C@@H](CN(C)S(=O)(=O)c2cccs2)[C@@H](C)CN([C@H](C)CO)C(=O)c2cc(NC(=O)NC3CCCCC3)ccc2O1	-68	103*	7	34	2	6	39*
C[C@@H]1CCCCO[C@@H](CN(C)C(=O)Nc2cccc3ccccc23)[C@H](C)CN([C@@H](C)CO)C(=O)c2cc(NC(=O)Nc3cccc4ccccc34)ccc2O1	-12	.	6	.	.	.	.
O=C(c1cnccn1)N1CC(=O)N2[C@H](CO)[C@@H](c3ccc(C#CCc4ccccc4)cc3)[C@@H]2C1	-72	.	-13	.	.	.	.
CCCC#Cc1ccc([C@H]2[C@H]3CN(S(=O)(=O)Cc4ccccc4)CCCCN3[C@H]2CO)cc1	-5	100*	11	104*	81	?	76*
C[C@H]1CCCCO[C@H](CN(C)S(=O)(=O)c2ccccc2)[C@@H](C)CN([C@@H](C)CO)C(=O)c2cc(NS(=O)(=O)c3ccc(F)cc3)ccc2O1	-66	97*	-9	110*	70	19	9
C[C@H](CO)N1C[C@H](C)[C@@H](CN(C)S(=O)(=O)c2ccccc2)OCCCC[C@H](C)Oc2ccc(NC(=O)Nc3cccc4ccccc34)cc2C1=O	-43	84	-1	.	.	.	.
O=C(C1CC1)N1CCCCN2[C@H](CO)[C@@H](c3ccc(C#CC4(O)CCCC4)cc3)[C@H]2C1	32	-20	-9	.	.	.	.
C[C@@H]1CCCCO[C@@H](CN(C)S(=O)(=O)c2ccc(Cl)cc2)[C@H](C)CN([C@H](C)CO)C(=O)c2cc(NC(=O)Cc3ccccc3)ccc2O1	-78	116*	2	105*	103*	-28	18
